Here are results for five compounds from PubChem BioAssay (EPA / NIEHS).

Assay [1] in a line: ATG_TCF_b_cat_CIS: Attagene CIS-FACTORIAL HepG2 Assay for human T-Cell-Factor with beta-catenin (TCF/b-cat) (AID 2282965; active = hit-call score of the fitted dose curve at least 0.9, where 1 is the maximum; inactive = score below 0.9). To be noted: HepG2 TCF/beta-catenin cis-reporter transcription, actives raise or lower the signal. In a few lines:
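Cells of the HepG2 line carry transiently transfected reporter units whose promoters respond to endogenous factors. Twenty-four hours post-dosing, reporter mRNA induction is measured by fluorescent RT-PCR and capillary electrophoresis, with DMSO as baseline.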

Assay [2] is described as follows: ATG_TAL_CIS: Attagene CIS-FACTORIAL HepG2 Assay for human TAL Basal Promoter (AID 2282966; active = hit-call score of the fitted dose curve at least 0.9, where 1 is the maximum; inactive = score below 0.9;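 note: background control endpoint measuring basal TAL promoter reporter mRNA not a specific factor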). The conditions noted are these: HepG2 Attagene cis-factorial TAL promoter reporter; actives raise or lower the signal. In a few lines:
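Basal-promoter background-control endpoint from a multiplexed HepG2 reporter panel. Cells were exposed 24 h, then reporter mRNA was read by RT-PCR/CE fluorescence and fitted in both directions relative to DMSO.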

Assay [3] is described as follows: ATG_TGFb_CIS: Attagene CIS-FACTORIAL HepG2 Assay for human Transforming Growth Factor (TGF) (AID 2282967; active = hit-call score of the fitted dose curve at least 0.9, where 1 is the maximum; inactive = score below 0.9). To be noted: HepG2 Attagene CIS TGFb reporter, mRNA transcription; actives raise or lower the signal. In a few lines:
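Transcript-level reporter readout: HepG2 transfectants, 24 h exposure, RNA to cDNA, reporter-specific PCR, fluorescent primer extension, capillary sizing against ROX standards. Gain- or loss-of-signal relative to DMSO.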

Assay [4] in a line: ATG_VDRE_CIS: Attagene CIS-FACTORIAL HepG2 Assay for human Vitamin D Receptor Element (VDRE) (AID 2282968; active = hit-call score of the fitted dose curve at least 0.9, where 1 is the maximum; inactive = score below 0.9). The conditions noted are these: HepG2 VDRE cis-reporter transcription, actives raise or lower the signal. In a few lines:
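Compounds were applied for 24 h to HepG2 cells transfected with promoter-regulated reporter units. Total RNA was reverse-transcribed, and reporter amplicons were fluorescently labelled and sized by capillary electrophoresis.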

For assay [5], the target named is Nuclear receptor subfamily 1 group I member 3 (Homo sapiens) (UniProt Q14994). In words: ATG_CAR_TRANS: Attagene TRANS-FACTORIAL HepG2 Assay for human Constitutive Androstane Receptor (CAR) (AID 2282969).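 Note: activators raise reporter mRNA above DMSO so AC50 marks induction.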 To be noted: HepG2 Attagene TRANS-FACTORIAL CAR reporter. In a few lines:
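Transiently transfected HepG2, multiplex TRANS reporters (CAR-Gal4 chimera driving GAL4-UAS reporter). 24 h dosing. Readout: reporter transcript by RT-PCR + capillary electrophoresis, fluorescence intensity; positive direction vs DMSO.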

Assay [6] has as its target Estrogen receptor (Homo sapiens) (UniProt P03372). In words: ATG_ERa_TRANS: Attagene TRANS-FACTORIAL HepG2 Assay for human Estrogen Receptor alpha (ERa) (AID 2282970). To be noted: HepG2 Attagene TRANS ERa GAL4 reporter, mRNA. In a few lines: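 Gal4-fusion ERa transactivation, measured as reporter transcript level in transiently transfected HepG2 cells. Exposure 24 h; RT-PCR plus capillary electrophoresis with fluorescence detection.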

The target in assay [7] is X-box-binding protein 1 (Homo sapiens) (UniProt P17861). In words: ATG_Xbp1_CIS: Attagene CIS-FACTORIAL HepG2 Assay for human X-box Binding Protein 1 (XBP1) (AID 2282972; active = hit-call score of the fitted dose curve at least 0.9, where 1 is the maximum; inactive = score below 0.9). To be noted: HepG2 XBP1 cis-element reporter, Attagene multiplex; actives raise or lower the signal. The essentials: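 Changes in reporter transcript abundance, read by RT-PCR and capillary electrophoresis, reflect endogenous transcription factor activity. Transfected HepG2 cells received compound for 24 hours; DMSO defined baseline for bidirectional analysis.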

Assay [8] can be described thus: ATG_GAL4_TRANS: Attagene TRANS-FACTORIAL HepG2 Assay for GAL4 (Internal Marker) (AID 2282976). To be noted: HepG2 Attagene TRANS GAL4 internal marker reporter. In a few lines: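 Background-control readout: GAL4-UAS reporter transcript in transiently transfected HepG2 cells after 24 h compound exposure. Measured by RT-PCR, 6-FAM primer extension, HpaI digest and capillary electrophoresis; gain-of-signal fit versus DMSO.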

Assay [9] addresses Bile acid receptor (Homo sapiens) (UniProt Q96RI1). In words: ATG_FXR_TRANS: Attagene TRANS-FACTORIAL HepG2 Assay for Farnesoid X Receptor (FXR) (AID 2282979).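 Note: hits raise reporter mRNA above DMSO so AC50 marks FXR activation.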 The conditions noted are these: HepG2 Attagene TRANS FXR-GAL4 reporter transcription. The essentials: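 HepG2 cells were transiently transfected with GAL4-UAS reporters driven by chimeric NR-Gal4 proteins and dosed for 24 h. Reporter mRNA was quantified by RT-PCR, fluorescent labelling, HpaI digestion and capillary electrophoresis, with gain of signal scored versus DMSO.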

Assay [10] has as its target Oxysterols receptor LXR-alpha (Homo sapiens) (UniProt Q13133). In words: ATG_LXRa_TRANS: Attagene TRANS-FACTORIAL HepG2 Assay for human Liver X Receptor alpha (LXRa) (AID 2282980). To be noted: HepG2 Attagene TRANS reporter, LXRa transactivation. In a few lines:
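HepG2 cells transiently transfected with GAL4-UAS reporter units for chimeric NR-Gal4 proteins, exposed to chemicals for 24 h. Reporter mRNA quantified by RT-PCR and capillary electrophoresis; gain of signal fitted relative to DMSO.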

Assay [11] has as its target Oxysterols receptor LXR-beta (Homo sapiens) (UniProt P55055). Description: ATG_LXRb_TRANS: Attagene TRANS-FACTORIAL HepG2 Assay for human Liver X Receptor beta (LXRb) (AID 2282981). To be noted: HepG2 Attagene TRANS GAL4-LXRb reporter, mRNA. The essentials: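 Multiplexed reporter assay, HepG2, 24 h dosing. Fluorescence of labelled RT-PCR products after capillary electrophoresis gives transcript level; positive fitting direction relative to DMSO.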

Assay [12] deals with Hepatocyte nuclear factor 4-alpha (Homo sapiens) (UniProt P41235). Description: ATG_HNF4a_TRANS: Attagene TRANS-FACTORIAL HepG2 Assay for human Hepatocyte Nuclear Factor 4 alpha (HNF4a) (AID 2282982). To be noted: HepG2 HNF4a transactivation reporter, mRNA readout. In a few lines:
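Endpoint reflects transcriptional activation of a GAL4-UAS reporter by an HNF4a-GAL4 chimera in transfected HepG2 cells, 24 h post-dosing. Fluorescence from RT-PCR products separated by capillary electrophoresis; DMSO baseline.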

Assay [13] concerns the target Nuclear receptor subfamily 4 group A member 2 (Homo sapiens) (UniProt P43354). Description: ATG_NURR1_TRANS: Attagene TRANS-FACTORIAL HepG2 Assay for human Nuclear Receptor Related Protein 1 (NURR1) (AID 2282985). To be noted: HepG2 Attagene TRANS reporter, mRNA readout. In a few lines:
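Endpoint: reporter mRNA increase relative to DMSO. HepG2 cells transfected with reporter units, treated 24 h; RNA processed by RT-PCR, labelling, HpaI digestion and capillary electrophoresis.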

In assay [14] the target is Transcriptional activator Myb (Homo sapiens) (UniProt P10242). In words: ATG_Myb_CIS: Attagene CIS-FACTORIAL HepG2 Assay for human Myeloblastosis (Myb) Proto-Oncogene Transcription Factor (AID 2282986; active = hit-call score of the fitted dose curve at least 0.9, where 1 is the maximum; inactive = score below 0.9). To be noted: HepG2 Attagene CIS-FACTORIAL Myb reporter transcription; actives raise or lower the signal. The essentials:
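Steps: transfect HepG2 with cis-regulated reporter units; dose with chemical for 24 h; isolate RNA, reverse-transcribe, PCR-amplify and FAM-label reporter sequences; digest with HpaI; resolve by capillary electrophoresis. Activity fitted in both directions relative to DMSO.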

Assay [15] is described as follows: ATG_M_19_TRANS: Attagene TRANS-FACTORIAL HepG2 Assay for M19 Transcription Factor (Internal Marker) (AID 2282974). The conditions noted are these: HepG2 Attagene TRANS-FACTORIAL M19 internal marker reporter. In a few lines: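 Cells: human HepG2, transiently transfected with multiplexed reporter transcription units. Exposure: 24 h. Detection: RT-PCR of reporter mRNA with capillary electrophoresis. Analysis: gain-of-signal vs DMSO.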

Assay [16] is described as follows: ATG_M_06_TRANS: Attagene TRANS-FACTORIAL HepG2 Assay for M06 Transcription Factor (Internal Marker) (AID 2282983). To be noted: HepG2 Attagene TRANS M06 internal marker reporter. In a few lines:
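mRNA levels of a reporter transcript, quantified as FAM fluorescence on capillary electrophoresis, served as readout. HepG2 cells expressing exogenous GAL4-chimera reporter constructs were exposed for 24 h. Gain of signal over DMSO was evaluated.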

The nature of assay [17]: ATG_M_32_TRANS: Attagene TRANS-FACTORIAL HepG2 Assay for M32 Transcription Factor (Internal Marker) (AID 2282984). The conditions noted are these: HepG2 Attagene TRANS M32 internal marker reporter. In a few lines:
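Internal-marker readout from a multiplexed transcription reporter panel. HepG2 cells were transfected with GAL4-UAS reporter units, treated 24 hours, and reporter transcript levels determined by fluorescence after RT-PCR and capillary separation.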

Assay [18] addresses Estrogen-related receptor gamma (Homo sapiens) (UniProt P62508). Description: ATG_ERRg_TRANS: Attagene TRANS-FACTORIAL HepG2 Assay for human Estrogen-Related Receptor gamma (ERRg) (AID 2282977).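 Note: hits increase reporter signal over DMSO so potencies reflect activators.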 To be noted: HepG2 Attagene TRANS reporter, ERRg transactivation. In a few lines: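 Exogenous NR-Gal4 chimera activity measured as reporter transcript induction after 24 h in transiently transfected HepG2 cells. RNA reverse-transcribed, PCR-amplified, 6-FAM-labelled and resolved by capillary electrophoresis; increase over DMSO baseline.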

Results filed as inconclusive are left out. Active and inactive are the calls of the source. Rule for the calls, unless noted: active = hit-call score of the fitted dose curve at least 0.9, where 1 is the maximum; inconclusive = response in the unintended direction; inactive = score below 0.9.

Chain of Oxysterols receptor LXR-alpha (Homo sapiens) (Q13133 whole entry, looked up, the tested form may be a part): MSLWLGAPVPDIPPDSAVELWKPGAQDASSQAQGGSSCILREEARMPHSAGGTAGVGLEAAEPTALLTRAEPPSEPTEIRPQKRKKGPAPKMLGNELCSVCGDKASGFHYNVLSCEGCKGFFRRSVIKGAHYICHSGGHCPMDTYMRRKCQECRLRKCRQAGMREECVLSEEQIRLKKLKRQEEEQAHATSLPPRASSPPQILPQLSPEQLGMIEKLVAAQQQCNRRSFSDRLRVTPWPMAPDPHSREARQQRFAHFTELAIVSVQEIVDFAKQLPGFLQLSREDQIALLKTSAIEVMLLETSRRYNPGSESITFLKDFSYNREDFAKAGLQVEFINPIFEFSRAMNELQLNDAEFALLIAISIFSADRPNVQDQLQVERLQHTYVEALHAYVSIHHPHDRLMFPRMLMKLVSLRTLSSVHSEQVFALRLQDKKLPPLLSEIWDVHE
Chain of Oxysterols receptor LXR-beta (Homo sapiens) (P55055 whole entry, looked up, the tested form may be a part): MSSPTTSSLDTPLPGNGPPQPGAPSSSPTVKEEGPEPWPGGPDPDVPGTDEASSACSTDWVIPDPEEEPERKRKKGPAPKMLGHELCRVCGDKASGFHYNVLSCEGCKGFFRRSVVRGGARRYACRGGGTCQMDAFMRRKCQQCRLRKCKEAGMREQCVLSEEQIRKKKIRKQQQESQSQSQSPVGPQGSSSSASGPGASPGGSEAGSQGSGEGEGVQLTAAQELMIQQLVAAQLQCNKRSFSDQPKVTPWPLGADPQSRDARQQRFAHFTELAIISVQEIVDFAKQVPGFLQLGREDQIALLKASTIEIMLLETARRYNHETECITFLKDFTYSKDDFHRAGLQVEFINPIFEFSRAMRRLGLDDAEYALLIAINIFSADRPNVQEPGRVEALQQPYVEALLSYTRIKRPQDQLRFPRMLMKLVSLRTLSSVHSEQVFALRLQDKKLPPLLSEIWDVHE
Chain of Hepatocyte nuclear factor 4-alpha (Homo sapiens) (P41235 whole entry, looked up, the tested form may be a part): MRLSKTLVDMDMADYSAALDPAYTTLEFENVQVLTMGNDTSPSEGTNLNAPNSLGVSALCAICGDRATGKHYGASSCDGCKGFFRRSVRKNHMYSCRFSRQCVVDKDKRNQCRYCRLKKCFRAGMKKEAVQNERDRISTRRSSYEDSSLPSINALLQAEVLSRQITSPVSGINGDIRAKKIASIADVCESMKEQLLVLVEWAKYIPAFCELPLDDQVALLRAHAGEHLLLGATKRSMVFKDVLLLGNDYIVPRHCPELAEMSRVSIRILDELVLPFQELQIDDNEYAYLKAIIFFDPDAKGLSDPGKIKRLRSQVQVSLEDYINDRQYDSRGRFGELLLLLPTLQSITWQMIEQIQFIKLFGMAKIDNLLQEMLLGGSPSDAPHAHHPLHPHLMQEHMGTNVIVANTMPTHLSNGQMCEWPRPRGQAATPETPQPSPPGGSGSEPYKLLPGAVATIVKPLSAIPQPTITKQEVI
Chain of Nuclear receptor subfamily 1 group I member 3 (Homo sapiens) (Q14994 whole entry, looked up, the tested form may be a part): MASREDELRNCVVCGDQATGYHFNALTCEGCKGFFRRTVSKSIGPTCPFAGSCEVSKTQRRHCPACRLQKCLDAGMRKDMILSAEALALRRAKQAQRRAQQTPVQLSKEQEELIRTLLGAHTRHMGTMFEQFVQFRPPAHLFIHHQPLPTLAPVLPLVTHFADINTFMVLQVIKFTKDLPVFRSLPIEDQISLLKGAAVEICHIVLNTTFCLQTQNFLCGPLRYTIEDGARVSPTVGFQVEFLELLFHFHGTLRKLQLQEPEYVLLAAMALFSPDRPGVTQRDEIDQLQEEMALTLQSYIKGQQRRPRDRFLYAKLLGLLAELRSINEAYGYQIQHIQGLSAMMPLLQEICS
Chain of Nuclear receptor subfamily 4 group A member 2 (Homo sapiens) (P43354 whole entry, looked up): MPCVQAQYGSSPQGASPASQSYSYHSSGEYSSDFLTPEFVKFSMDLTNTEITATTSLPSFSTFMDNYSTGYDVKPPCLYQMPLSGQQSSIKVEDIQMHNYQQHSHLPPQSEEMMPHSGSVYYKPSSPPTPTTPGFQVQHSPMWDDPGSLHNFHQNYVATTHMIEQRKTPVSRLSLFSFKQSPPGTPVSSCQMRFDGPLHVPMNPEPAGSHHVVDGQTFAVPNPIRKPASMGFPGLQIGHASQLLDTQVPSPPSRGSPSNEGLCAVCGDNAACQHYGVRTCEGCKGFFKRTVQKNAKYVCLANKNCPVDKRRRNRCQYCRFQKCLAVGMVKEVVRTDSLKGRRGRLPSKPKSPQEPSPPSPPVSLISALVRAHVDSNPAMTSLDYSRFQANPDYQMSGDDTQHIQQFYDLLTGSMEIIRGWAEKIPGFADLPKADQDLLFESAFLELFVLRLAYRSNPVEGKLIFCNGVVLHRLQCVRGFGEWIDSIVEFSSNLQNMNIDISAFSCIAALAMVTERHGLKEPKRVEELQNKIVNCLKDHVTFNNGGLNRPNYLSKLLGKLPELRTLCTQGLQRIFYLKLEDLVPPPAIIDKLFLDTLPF
Chain of Bile acid receptor (Homo sapiens) (Q96RI1 whole entry, looked up, the tested form may be a part): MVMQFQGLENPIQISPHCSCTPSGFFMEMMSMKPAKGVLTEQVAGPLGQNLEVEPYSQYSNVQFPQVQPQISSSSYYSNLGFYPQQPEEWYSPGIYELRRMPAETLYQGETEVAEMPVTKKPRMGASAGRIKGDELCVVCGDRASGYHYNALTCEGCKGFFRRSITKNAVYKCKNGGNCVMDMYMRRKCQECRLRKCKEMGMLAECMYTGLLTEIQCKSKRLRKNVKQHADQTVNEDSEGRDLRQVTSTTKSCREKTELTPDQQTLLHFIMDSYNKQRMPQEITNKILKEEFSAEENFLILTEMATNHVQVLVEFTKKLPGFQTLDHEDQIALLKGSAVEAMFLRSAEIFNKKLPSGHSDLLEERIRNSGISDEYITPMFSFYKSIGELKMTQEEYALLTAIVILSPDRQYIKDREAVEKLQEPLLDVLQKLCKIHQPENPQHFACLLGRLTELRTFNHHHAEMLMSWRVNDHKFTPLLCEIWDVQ
Chain of Estrogen receptor (Homo sapiens) (P03372 whole entry, looked up, the tested form may be a part): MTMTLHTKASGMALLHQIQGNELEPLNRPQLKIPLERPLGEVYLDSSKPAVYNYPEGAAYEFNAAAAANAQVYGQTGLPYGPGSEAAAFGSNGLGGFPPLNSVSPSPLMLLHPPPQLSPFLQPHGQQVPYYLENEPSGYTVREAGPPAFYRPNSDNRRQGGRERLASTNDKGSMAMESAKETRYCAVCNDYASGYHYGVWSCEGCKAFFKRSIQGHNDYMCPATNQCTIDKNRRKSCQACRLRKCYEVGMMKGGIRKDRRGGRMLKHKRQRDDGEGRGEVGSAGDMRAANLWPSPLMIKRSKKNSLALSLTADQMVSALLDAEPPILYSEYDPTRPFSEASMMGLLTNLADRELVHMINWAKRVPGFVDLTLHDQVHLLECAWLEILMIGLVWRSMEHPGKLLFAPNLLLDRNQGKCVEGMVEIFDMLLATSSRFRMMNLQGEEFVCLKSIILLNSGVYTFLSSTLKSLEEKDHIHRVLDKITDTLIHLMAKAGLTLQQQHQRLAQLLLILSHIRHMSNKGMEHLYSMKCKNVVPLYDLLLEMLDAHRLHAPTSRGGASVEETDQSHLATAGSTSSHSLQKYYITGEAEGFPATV
Chain of X-box-binding protein 1 (Homo sapiens) (P17861 whole entry, looked up): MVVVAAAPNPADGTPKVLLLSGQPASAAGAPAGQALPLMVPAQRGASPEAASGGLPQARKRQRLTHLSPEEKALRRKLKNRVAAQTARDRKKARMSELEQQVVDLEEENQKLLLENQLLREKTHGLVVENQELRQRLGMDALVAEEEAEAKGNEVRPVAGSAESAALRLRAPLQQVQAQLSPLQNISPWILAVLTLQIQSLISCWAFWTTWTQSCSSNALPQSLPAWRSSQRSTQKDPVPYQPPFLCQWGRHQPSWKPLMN
Chain of Transcriptional activator Myb (Homo sapiens) (P10242 whole entry, looked up): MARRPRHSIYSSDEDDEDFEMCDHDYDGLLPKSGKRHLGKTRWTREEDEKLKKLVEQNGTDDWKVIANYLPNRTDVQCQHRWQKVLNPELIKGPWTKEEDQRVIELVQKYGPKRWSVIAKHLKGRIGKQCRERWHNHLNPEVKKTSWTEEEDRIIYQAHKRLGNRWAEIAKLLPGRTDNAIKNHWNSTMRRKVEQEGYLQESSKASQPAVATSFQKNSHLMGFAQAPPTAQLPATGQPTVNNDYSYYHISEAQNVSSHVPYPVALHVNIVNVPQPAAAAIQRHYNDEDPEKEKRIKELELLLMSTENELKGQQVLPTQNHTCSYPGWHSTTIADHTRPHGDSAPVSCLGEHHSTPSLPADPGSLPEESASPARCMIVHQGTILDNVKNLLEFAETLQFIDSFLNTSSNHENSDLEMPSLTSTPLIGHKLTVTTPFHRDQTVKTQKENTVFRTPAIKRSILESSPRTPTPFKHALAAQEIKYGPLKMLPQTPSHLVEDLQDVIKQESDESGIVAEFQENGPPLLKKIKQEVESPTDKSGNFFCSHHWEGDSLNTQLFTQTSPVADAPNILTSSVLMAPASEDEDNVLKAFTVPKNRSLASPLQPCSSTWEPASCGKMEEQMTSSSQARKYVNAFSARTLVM
Chain of Estrogen-related receptor gamma (Homo sapiens) (P62508 whole entry, looked up, the tested form may be a part): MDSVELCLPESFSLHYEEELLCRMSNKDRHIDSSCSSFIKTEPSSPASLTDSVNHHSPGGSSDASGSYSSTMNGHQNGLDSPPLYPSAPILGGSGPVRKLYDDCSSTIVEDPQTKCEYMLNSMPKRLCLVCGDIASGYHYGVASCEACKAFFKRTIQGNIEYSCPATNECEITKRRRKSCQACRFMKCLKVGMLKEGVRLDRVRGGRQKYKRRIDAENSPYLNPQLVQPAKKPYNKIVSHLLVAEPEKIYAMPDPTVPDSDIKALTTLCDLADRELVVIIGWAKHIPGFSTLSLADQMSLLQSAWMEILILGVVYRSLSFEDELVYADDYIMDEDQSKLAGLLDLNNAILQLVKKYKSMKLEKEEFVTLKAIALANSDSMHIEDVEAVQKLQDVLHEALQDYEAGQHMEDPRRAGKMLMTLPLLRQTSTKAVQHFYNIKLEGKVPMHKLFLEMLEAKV

On to `Nc1cc(Cl)c(N)c(Cl)c1`, for which the result in [1], in [2], in assay [3], in assay [4], in [5] and in assay [6] was inactive. In addition, the call in assay [7], in assay [8], in assay [9], in assay [10], in assay [11] and in assay [12] was inactive. The compound was classed as inactive in assay [13] and in assay [14].
Take `CN(C)Cc1ccccc1O`: the outcome in [1], in assay [2], in assay [3], in [4], in assay [5] and in [6] was inactive. Moreover, the outcome in [7], in assay [15], in assay [9], in [10], in [11] and in assay [16] was inactive. Also, the compound was called inactive in assay [17], in assay [13] and in assay [14].
Consider `C1COCCN1`, for which the call in [1], in [2], in assay [3], in assay [4], in assay [5] and in [6] was inactive. In addition, the compound was classed as inactive in assay [7], in assay [8], in assay [11], in [12], in assay [16] and in assay [13]. Besides, the compound was classed as inactive in assay [14].
Usually AC50 stands for the concentration at which the activity in the assay is half-maximal. Regarding `OCC(F)(F)C(F)(F)C(F)(F)C(F)(F)C(F)(F)C(F)F`, the compound was classed as inactive in [1], in assay [2], in assay [3], in assay [4], in assay [5] and in assay [7]. For the same compound, the call in assay [8], in [18], in [9], in assay [10], in assay [12] and in assay [13] was inactive. For the same compound, in assay [14], the call was inactive. For the same compound, the concentration at half-maximal activity (AC50) in assay [6] was 5.4 µM (active).
Take `N=C(N)C(F)(F)C(F)(F)C(F)(F)C(F)(F)C(F)(F)C(F)(F)C(F)(F)F`: the compound was classed as inactive in assay [1], in [2], in assay [3], in assay [4], in [5] and in assay [7]. Moreover, the compound was classed as inactive in assay [9], in assay [16], in assay [17] and in assay [13]. In addition, the AC50 in [6] was 40.6 µM (active).
